40 compounds from ChEMBL document CHEMBL3988442, “University of Dundee, Small-Polar-MMV Screening Library” (2021) can be followed below.

The assay deals with AMP-activated protein kinase, AMPK (Homo sapiens) (UniProt P54646+O43741+P54619+Q9UGJ0+Q9Y478+Q13131+Q9UGI9). Description: AMP-dependent Kinase enzyme assay. An in vitro enzyme assay that detects ADP turnover that is directly proportional to AMPK activity. This uses naive AMPK that is activated during the assay with MK-8722. It counts as functional. On the set-up: scale not given: direction of the effect not stated beside the values. The conditions noted are these: 30 µM.
In the case of `CCOC(=O)C(C)Nc1ccc(CCN2CCOCC2)cc1` (stereo not given), the Percent Effect is -1.34%.

As to `Cc1ccc(N2C[C@@H]3CN(C(=O)NC4CCCC4)C[C@]3(C(=O)O)C2)nn1`, the Percent Effect is -1.71%.

With `Cn1cc(CN2CCOC(Cc3cccc(F)c3)C2)cn1` (stereo not given), the Percent Effect was determined as 4.61%. The result for `CN(CCc1cccs1)CCc1nccs1` reads -4.34%; that for `Cc1nccn1-c1nccnc1C1CCCN(C)C1` (stereo not given), 1.28%. The result for `CCn1cc(CNCCNc2ncc(Cl)cc2Cl)cn1` reads 4.84%; that for `Cc1nnc(CN(Cc2cccc3c2OCO3)CC2CCCO2)n1C` (stereo not given), -6.12%; that for `O=C1CN(C(=O)c2cc3ccc(Br)cc3[nH]2)CCN1`, 91%. For the compound `CCc1ccccc1OCCN(C)C(=O)CCN1CCCO1`, the Percent Effect was -7.88%. For the compound `O=C(C1CC(c2ccccc2)=NO1)N1CCc2ccccc21` (stereo not given), the Percent Effect is 13.9%.

As to `CCN(CC)CCN(CC(C)C)c1cc(C(F)(F)F)nc2ncnn12`, the Percent Effect was 0.943%. In the case of `CCNC(=O)c1ccc(NC2CCOC3(CCCC3)C2)nn1` (stereo not given), the Percent Effect came to 2.07%.

Take `Cc1ccccc1C(=O)NC[C@@H]1CCN(C(=O)c2cscn2)C[C@H]1O`: the Percent Effect was found to be 1.22%. With `CN(Cc1csc(-c2cccs2)n1)Cc1ncccc1C(=O)O`, the Percent Effect was -1.78%. For `CC(CO)NS(=O)(=O)c1cccc(C(C)C)c1` (stereo not given), the Percent Effect is -0.593%. For the compound `CCOc1ccc(Cl)cc1CCNC(=O)Cn1nc(C)ccc1=O`, the Percent Effect was 5.21%.

As to `C[C@@H]1CN(Cc2nc(C(N)=O)no2)CC[C@@]1(O)C1CC1`, the Percent Effect was found to be 0.276%.

With `O=C(O)c1ccccc1-c1ccc(CN2CC(c3ccncn3)C2)o1`, the Percent Effect was found to be 11.8%.

`Cn1cc(CN2CCC(c3ncc(Cl)cc3S(C)(=O)=O)CC2)cn1`: the Percent Effect amounted to 9.1%. The figure for `Cc1ccnc(NC(=O)c2ccc(Br)o2)c1` is 5.24%; for `COc1ccc(S(=O)(=O)N2CCOC(C)(C(N)=O)C2)cc1` (stereo not given) it is 15.5%; for `CCN(CC)CCNCc1cc(O)c2cc(C)ccc2n1` it is 0.484%. `Cn1ccc(N2CCCC(NC(=O)c3ccsc3)C2=O)n1` (stereo not given): the Percent Effect is -4.2%. For `COc1ccccc1CC(C)CC(=O)N(C)Cc1cc(C)on1` (stereo not given), the Percent Effect came out at 3.99%.

With `CC(Oc1ccc2c(c1)OCO2)C(=O)N1CCC(N2CCCC2)CC1` (stereo not given), the Percent Effect stood at 6.31%. The result for `Cc1cc(C(=O)N2CC[C@H](N3CCN(C)CC3)[C@H](CCCO)C2)n(C)n1` reads 10.5%; that for `O=C(Cc1ccccc1O)NC1CCCN(c2ccccc2F)C1=O` (stereo not given), 8.51%. As to `O=C1CCC2(CCNCC2)CN1Cc1nnc2ccccn12`, the Percent Effect was found to be 8.07%. For `CCc1noc(CN2CCN(C(=O)OC(C)(C)C)C(C)C2)n1` (stereo not given), the Percent Effect amounted to 6.06%.

Turning to `COC(=O)[C@@H]1C[C@@H](O)CN1Cc1ccn(-c2ccc(F)cc2)n1`, the Percent Effect is -3.45%. With `O=C(Nc1ccc(-n2ccc(C(=O)O)n2)cc1)c1ccccc1`, the Percent Effect was 4.07%.

Take `CCNC(=O)c1ccc(NC(=O)N(C)Cc2cc(C)on2)c(C)c1`: the Percent Effect turned out to be 10.2%.

On to `COc1ccccc1CC(=O)N(C)Cc1cc(C)on1`, for which the Percent Effect is -2.06%. On to `COc1cccc(S(=O)(=O)N2CCCCC2CCN2CCCC2=O)c1` (stereo not given), for which the Percent Effect was found to be 5.93%. In the case of `Cc1ccccc1-n1ccnc1S(=O)(=O)Cc1nsc(N(C)C)n1`, the Percent Effect was -1.55%. On to `CC(C)Cc1noc(CN(C)C2CCCC2)n1`, for which the Percent Effect was 10.7%.

`CC(NCc1cnc(N2CCOCC2)nc1)c1ccc(Cl)s1` (stereo not given): the Percent Effect worked out at 10.3%. On to `Cc1ocnc1C(=O)N1CC[C@@]2(O)CCN(C(=O)N3CCCC3)C[C@H]2C1`, for which the Percent Effect is 6.59%. For `CN(CCc1noc(C2CC2)n1)C(=O)C1(N2CCCC2)CCCC1`, the Percent Effect is -3.61%.

With `CC(C)(C)c1cn2c(n1)C(CNCc1cnn3ccccc13)CCC2` (stereo not given), the Percent Effect was -1.22%.
